Here are results for 6 compounds from PubChem BioAssay (NCATS).

Test [1] is described as follows: Stat Signaling Pathway (AID 446; active = well fitted curve in either direction with a large enough effect, not every such curve was filed as active;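 also: ME-180 cervical cancer cells given 40 pM IL-6 alongside compound; SIE-controlled beta-lactamase reporter measured as 460/530 nm FRET emission ratio; % is scaled to controls: 0 for no effect and ±100 for the full control effect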). As to conditions: ME-180 SIE beta-lactamase reporter, IL-6 stimulated, 5 h; at 17.2 µM (top of the series). The method in brief:
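Reporter line: ME-180 cervical carcinoma, SIE-beta-lactamase. Treatment: compound with 40 pM IL-6, 5 hrs, 37 C, in low-serum OPTI-MEM with 10 mM HEPES pH 7.3. Detection: 460/530 nm fluorescence.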

Test [2] has as its target Mitogen-activated protein kinase 10 (Mus musculus) (UniProt Q61831). Nature of the test: JNK3 AlphaScreen Assay (AID 530; active = well fitted curve in either direction with a large enough effect, not every such curve was filed as active;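 also: kinase came from lysate of stimulated human HepG2 cells; signal reports phosphorylation of biotinylated GST-cJun 1-79 at Ser73 with 10 µM ATP; % is scaled to controls: 0 for no effect and ±100 for the full control effect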). The settings on record: JNK3 lysate, c-Jun phosphorylation; series mostly up to 57.1 µM. The method in brief: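 Room-temperature AlphaScreen kinase assay; pre-activated HepG2 lysate as JNK3 source, biotin-GST-cJun(1-79) substrate, 10 uM ATP, compound 15 min preincubation.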
In general terms: Alpha assays give light when donor and acceptor beads are brought close together.

The target of test [3] is 3',5'-cyclic-AMP phosphodiesterase 4B (Homo sapiens) (UniProt Q07343). The experiment in a line: qHTS Assay for Inhibitors of PDE-IV (AID 607; active = well fitted activation curve with a large enough effect in the main read-out, with a control signal flat, not every such curve was filed as active; also: % of control where 0% means no effect). As to conditions: HEK293 ACTOne CNG channel cells, membrane potential fluorescence; series mostly up to 22.9 µM. The method in brief: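 Cell-based read-out of cAMP via a modified cyclic nucleotide-gated channel and membrane potential dye (535/590 nm) in HEK293 cells expressing PDE4 endogenously. Compounds tested up to 22.9 uM final; 100 uM RO 20-1724 reference.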
3',5'-cyclic-AMP phosphodiesterase 4B (Homo sapiens), sequence (Q07343 whole entry, looked up): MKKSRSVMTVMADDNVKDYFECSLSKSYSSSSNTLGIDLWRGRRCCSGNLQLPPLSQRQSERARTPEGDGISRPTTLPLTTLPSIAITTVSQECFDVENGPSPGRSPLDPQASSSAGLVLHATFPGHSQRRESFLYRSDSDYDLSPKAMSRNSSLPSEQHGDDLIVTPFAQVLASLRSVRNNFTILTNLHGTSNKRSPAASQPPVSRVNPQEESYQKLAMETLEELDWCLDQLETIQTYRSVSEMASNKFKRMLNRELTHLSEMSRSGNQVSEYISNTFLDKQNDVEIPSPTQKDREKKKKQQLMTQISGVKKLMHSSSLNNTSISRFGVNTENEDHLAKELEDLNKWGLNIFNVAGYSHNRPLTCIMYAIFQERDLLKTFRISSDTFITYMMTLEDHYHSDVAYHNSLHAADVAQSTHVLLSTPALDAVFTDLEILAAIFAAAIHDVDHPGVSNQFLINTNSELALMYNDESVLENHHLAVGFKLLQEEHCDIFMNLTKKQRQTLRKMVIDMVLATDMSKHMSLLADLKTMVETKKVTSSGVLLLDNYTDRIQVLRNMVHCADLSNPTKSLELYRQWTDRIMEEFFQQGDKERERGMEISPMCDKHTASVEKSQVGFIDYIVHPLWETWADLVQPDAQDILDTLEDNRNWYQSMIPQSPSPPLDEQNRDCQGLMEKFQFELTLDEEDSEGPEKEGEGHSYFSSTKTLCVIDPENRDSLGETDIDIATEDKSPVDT
In general terms: In qHTS, concentration-response curves come from the screen itself.

Test [4] addresses Glucocorticoid receptor (Homo sapiens) (UniProt P04150). Nature of the test: GR-GFP Redistribution (AID 450;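 active = compounds whose dose series gives a full or clear partial fitted curve of increased nuclear translocation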; also: potency is read from the fitted curve at half-maximal effect). As to conditions: U2OS GR-GFP nuclear translocation, laser cytometry, 2 h.
Test [5] shares this target. Nature of the test: GR-EFC Redistribution (AID 451; calls by dose curve; also: potency is read from the fitted curve at half-maximal effect). The settings on record: CHO-K1 GR-EFC translocation, beta-gal luminescence, 2 h. The method in brief: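 Translocation of GR-ED fusion to nuclear EA restores b-gal, read by luminescence after 1 h room-temperature detection. Engineered CHO-K1 biosensor cells, 1,000/well, exposed 2 h at 37 C to titrations up to 46 uM final.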

Test [6] can be described thus: Cell Viability - N2a (AID 540). Also: nearly all actives have a fitted effect of over 45% in size. Also: potency is read from the fitted curve at half-maximal effect.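 As to activity change, negative = cytotoxicity: plate controls were DMSO alone for no effect and tamoxifen control for full effect.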 As to conditions: N2a mouse neuroblastoma cell viability; activity change, negative = cytotoxicity: at 92.2 µM (top of the series). Put shortly:
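Mouse neuroblastoma N2a cells (1500/well) were preincubated 5 hr at 37 °C, then exposed to compounds for 40 hr at 37 °C in complete medium. Viability was read as intracellular ATP by CellTiter-Glo luminescence; AC50 from Hill fits.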

Test [7] is described as follows: Cell Viability - NIH 3T3 (AID 541).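 Also: plate controls were DMSO alone for no effect and tamoxifen positive control for full effect; nearly all actives have a fitted effect of over 25% in size.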 As to conditions: NIH 3T3 cell viability, qHTS; activity change, negative = cytotoxicity: at 92.2 µM (top of the series). Put shortly:
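NIH 3T3 mouse embryo fibroblasts (1000 cells/well) were plated in complete medium and treated with compound for 40 hr at 37 °C. Viability was read as intracellular ATP by CellTiter-Glo luminescence; AC50 values came from Hill-equation fits of concentration-response data.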

The nature of test [8]: Cell Viability - HUV-EC-C (AID 542). Also: % is scaled to controls: 0 for no effect and ±100 for the full control effect; nearly all actives have a fitted effect of over 35% in size. The settings on record: HUV-EC-C endothelial cell viability, qHTS; series mostly up to 92.2 µM. The method in brief: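 HUV-EC-C normal human vascular endothelial cells, 1000 cells/well, pre-incubated 5 hr at 37 °C, then exposed to compounds for 40 hr at 37 °C in complete medium. Viability measured as intracellular ATP by CellTiter-Glo luminescence; AC50 from Hill fits.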

Test [9] can be described thus: Cell Viability - SH-SY5Y (AID 544). Also: nearly all actives have a fitted effect of over 55% in size. As to conditions: SH-SY5Y neuroblastoma cell viability; series mostly up to 92.2 µM. The method in brief: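 Human neuroblastoma SH-SY5Y cells (1500/well) in complete medium were exposed to compounds for 40 hr at 37 °C; intracellular ATP was then quantified by CellTiter-Glo luminescence after 20 min at room temperature. AC50 came from Hill-equation concentration-response fits.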

Test [10] can be described thus: Cell Viability - Renal Proximal Tubule (AID 545). Also: nearly all actives have a fitted effect of over 40% in size. As to conditions: renal proximal tubule cells viability, primary cells of rat origin; series mostly up to 91.7 µM. The method in brief:
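Rat kidney proximal tubule cells, freshly isolated; 1000 cells/well, 5 hr settle, compound 40 hr 37 °C. CellTiter-Glo 20 min RT, luminescence read. AC50 by standard Hill fit.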

A short description of test [11]: Cell Viability - Mesenchymal (AID 546).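 Also: cells exposed to compound for 40 hours before reading.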 As to conditions: mesenchymal cells viability, qHTS; series mostly up to 91.7 µM. The method in brief: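 AC50 values reflect the drop in intracellular ATP in a human kidney mesenchymal line derived from normal glomeruli. Treatment lasts 40 hr at 37 °C in complete medium, and the signal comes from CellTiter-Glo luminescence.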

Test [12] can be described thus: Cellular Toxicity (caspase-3) HepG2 (AID 654).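 Also: cells exposed to compound for 16 hours before reading; 0% = DMSO alone and 100% = caspase signal from 100 µM tamoxifen.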 As to conditions: HepG2 caspase-3 activation, luminescence; series mostly up to 92.2 µM. The method in brief: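 HepG2 cells (1500/well) in complete medium were treated with compounds for 16 hr at 37 °C. Caspase-3/7 activity was then read as luminescence from peptide-aminoluciferin cleavage. AC50 came from Hill fits, normalized to DMSO and 100 uM tamoxifen.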

A short description of test [13]: Cellular Toxicity (caspase-3) Jurkat (AID 655).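 Also: cells exposed to compound for 16 h at 37 °C before reading.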 The settings on record: Jurkat caspase-3 activation, luminescence; series mostly up to 92.2 µM. The method in brief:
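Luminescent caspase-3/7 readout (aminoluciferin substrate cleavage) in human T-cell leukemia Jurkat cells after 16 hr compound exposure. Concentration-response normalized to DMSO and 100 uM tamoxifen; AC50 by standard Hill equation.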

The nature of test [14]: Cellular Toxicity (caspase-3) HUV-EC-C (AID 656). As to conditions: HUV-EC-C cells, caspase-3 activation (apoptosis), vehicle = 0, 100 µM tamoxifen = 100%; series mostly up to 92.2 µM. Put shortly:
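Luminescent caspase-3/7 activation (aminoluciferin substrate cleavage) in HUV-EC-C cells after 16 hr compound exposure, 37°C. Signal normalized to DMSO basal and 100 uM tamoxifen as 100%; AC50 from concentration-response fitted with the Hill equation.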

Test [15] is described as follows: Cellular Toxicity (caspase-3) BJ (AID 658).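 Also: 0% = DMSO basal and 100% = 10 µM staurosporine.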 The settings on record: BJ fibroblasts, luminescence, normalized: DMSO 0%, staurosporine 100%; series mostly up to 91.7 µM. The method in brief:
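Readout: Caspase-Glo 3/7 luminescence increase in BJ cells after 16 hr treatment at 37 °C. Staurosporine and tamoxifen served as positive controls; AC50 values came from Hill modelling of data normalized to DMSO and 10 uM staurosporine.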

Test [16] in a line: Cellular Toxicity (caspase-3) MRC-5 (AID 659).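 Also: 0% = DMSO basal and 100% = 10 µM staurosporine.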 As to conditions: MRC-5 cells, luminescence; Potency: caspase-3 activation; series mostly up to 91.7 µM. Put shortly: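 Concentration-dependent caspase 3/7 activation is measured in human normal lung fibroblasts (MRC-5) following 16-hour treatment. AC50 values come from standard Hill-equation modeling of luminescence normalized to DMSO and 10 uM staurosporine.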

Test [17] can be described thus: Cellular Toxicity (caspase-3) Mesangial (AID 660).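 Also: cells exposed to compound for 16 h before the caspase read.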 The settings on record: mesangial cells, normalized: DMSO 0%, 100 µM tamoxifen 100%; series mostly up to 91.7 µM. The method in brief:
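Human renal glomerular mesangial cells (1000/well) were treated with compounds for 16 h at 37 °C in complete medium, then caspase 3/7 activity was read by Caspase-Glo luminescence. Data were normalized to DMSO and 100 uM tamoxifen; AC50 from Hill fits.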

A short description of test [18]: Cellular Toxicity (caspase-3) SK-N-SH (AID 661).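 Also: 0% = DMSO basal and 100% = 10 µM staurosporine.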 The settings on record: SK-N-SH caspase-3 activation, qHTS, DMSO as zero, staurosporine as full; series mostly up to 91.7 µM. The method in brief:
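SK-N-SH human neuroblastoma cells (1500/well) were treated with compounds for 16 hr at 37 °C in complete medium; caspase 3/7 activity was read by Caspase-Glo luminescence. AC50 came from Hill fits of data normalized to DMSO and 10 uM staurosporine.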

Test [19] in a line: Cellular Toxicity (caspase-3) H-4-II-E (AID 663).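 Also: cells exposed to compound for 16 hr before readout.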 The settings on record: H-4-II-E rat hepatoma, scaled: DMSO 0%, 100 µM tamoxifen 100%; series mostly up to 92.2 µM. Put shortly: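 Apoptosis induction is scored as increased luminescence from caspase 3/7 substrate cleavage in rat hepatoma H-4-II-E cells exposed to compound for 16 hr. Activity is scaled between DMSO and 100 uM tamoxifen.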

Test [20] can be described thus: Cellular Toxicity (caspase-3) Hek293 (AID 664).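 Also: cells exposed to compound for 16 h at 37 °C before readout.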 The settings on record: HEK293 caspase-3 activation, DMSO = 0%, 100 µM tamoxifen = 100%; series mostly up to 92.2 µM. The method in brief:
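HEK293 cells were exposed to compounds in complete medium for 16 hr at 37 °C, then caspase-3/7 activity was read by Caspase-Glo 3/7 luminescence after 20 min at room temperature. Data normalized to DMSO and 100 uM tamoxifen; AC50 from Hill fits.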

Several values for one entry are separate records, joined by “and”; a condition that tells them apart may be missing. Equal values may be shown once. Unmarked numbers belong to inactive results. Results filed as inconclusive are left out. Activity calls are given as the source filed them. Unless noted, calls follow the shape of the dose curve; as a rule, active = well fitted curve in the direction sought with a large enough effect; inconclusive = small, poorly fitted or top-dose-only effect, or another doubt; inactive = no such curve, though single readings can be large; an effect the other way counts as inactive or inconclusive.

Glucocorticoid receptor (Homo sapiens), sequence (P04150 whole entry, looked up, the tested form may be a part): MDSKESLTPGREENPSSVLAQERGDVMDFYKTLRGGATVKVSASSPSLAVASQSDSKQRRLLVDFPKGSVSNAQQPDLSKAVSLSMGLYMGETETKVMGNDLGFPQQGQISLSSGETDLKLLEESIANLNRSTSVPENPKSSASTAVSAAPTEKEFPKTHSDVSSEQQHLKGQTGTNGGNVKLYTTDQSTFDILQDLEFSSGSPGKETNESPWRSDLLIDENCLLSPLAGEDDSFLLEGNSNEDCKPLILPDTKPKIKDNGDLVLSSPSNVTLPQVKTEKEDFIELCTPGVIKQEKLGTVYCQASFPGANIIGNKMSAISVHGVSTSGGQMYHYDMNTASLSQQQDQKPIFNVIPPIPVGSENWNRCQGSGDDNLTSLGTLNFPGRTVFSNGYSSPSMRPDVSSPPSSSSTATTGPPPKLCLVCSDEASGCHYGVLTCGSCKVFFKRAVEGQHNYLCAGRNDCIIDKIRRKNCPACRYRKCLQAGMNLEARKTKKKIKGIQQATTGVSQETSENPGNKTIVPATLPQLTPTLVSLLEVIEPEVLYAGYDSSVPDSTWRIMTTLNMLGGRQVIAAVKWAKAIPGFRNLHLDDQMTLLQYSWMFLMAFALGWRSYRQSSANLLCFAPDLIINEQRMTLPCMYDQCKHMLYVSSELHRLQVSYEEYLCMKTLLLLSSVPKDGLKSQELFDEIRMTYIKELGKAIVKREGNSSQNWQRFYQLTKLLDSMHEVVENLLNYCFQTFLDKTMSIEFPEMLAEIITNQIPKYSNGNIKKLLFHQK

With `Cn1cc[nH]c1=S`, the activity, negative = inhibition in [1] was -3.77%. In test [2], the Potency result is “inactive”. Besides, the result in test [3] was inactive.
For `CC1(C)OC(=O)NC1=O`, in test [1], the activity, negative = inhibition is 1.25%. Further, the Potency in test [4] and in test [5] was above 20.6 µM each time. Also, the Potency entry in [2] is “inactive”. Moreover, the call in test [3] was inactive.
On to `CC(=O)c1ccc2c(c1)N(CCCN(C)C)c1ccccc1S2`, for which the Potency in [4] and in [5] was above 20.6 µM in each case. In addition, the Potency entry in [2] is “inactive”. In test [3], the compound was called inactive.
`NC(=O)N/N=C/c1ccc([N+](=O)[O-])o1`: the Potency entry in [2], in test [8], in test [9], in [10], in test [12] and in [13] was “inactive” throughout. Further, the Potency entry in test [16] was “inactive”. Besides, in [6], the Potency was 31.6 µM (active). For the same compound, the activity change, negative = cytotoxicity in [7] was -81.4% (active). In addition, the compound was called inactive in [11], in test [14], in test [15], in [17], in test [18] and in test [19]. Besides, the outcome in [20] was inactive.
For the compound `O=C1O[C@H]([C@@H](O)CO)C(O)=C1O`, the Potency result in [2], in test [7], in test [8], in test [9], in test [10] and in test [12] was “inactive” in each case. In addition, the Potency entry in test [13] and in test [16] was “inactive” throughout. The activity change, negative = cytotoxicity in [6] is 3.88%. Besides, the outcome in [11], in [14], in [15], in [17], in test [18] and in [19] was inactive. Moreover, the outcome in test [20] was inactive.
For `COc1ccccc1O`, the Potency result in test [2], in [7], in test [8], in test [9], in test [10] and in test [12] was “inactive” in each case. Besides, the Potency result in [13] and in [16] was “inactive” throughout. The activity change, negative = cytotoxicity in [6] was 1.24% and 7.3% and 7.13%. Also, the compound was called inactive in test [11], in test [14], in [15], in [17], in [18] and in test [19]. The call in [20] was inactive.
